Screening results (PubChem)
TDP1 block – blocks human tyrosyl-DNA phosphodiesterase 1; Q9NUW8; AID 485290; hit rate 0.28% among 350,000; recombinant TDP1, AlphaScreen DNA substrate cleavage; Potency, µM (doses to about 130 µM), for inactives: at the top dose activity change, negative = inhibition, usual class: inhibitors; further: potency means the concentration at half of the fitted maximal effect; nearly all actives have a fitted effect of over 40% in size
Target sequence (Q9NUW8 whole entry, looked up): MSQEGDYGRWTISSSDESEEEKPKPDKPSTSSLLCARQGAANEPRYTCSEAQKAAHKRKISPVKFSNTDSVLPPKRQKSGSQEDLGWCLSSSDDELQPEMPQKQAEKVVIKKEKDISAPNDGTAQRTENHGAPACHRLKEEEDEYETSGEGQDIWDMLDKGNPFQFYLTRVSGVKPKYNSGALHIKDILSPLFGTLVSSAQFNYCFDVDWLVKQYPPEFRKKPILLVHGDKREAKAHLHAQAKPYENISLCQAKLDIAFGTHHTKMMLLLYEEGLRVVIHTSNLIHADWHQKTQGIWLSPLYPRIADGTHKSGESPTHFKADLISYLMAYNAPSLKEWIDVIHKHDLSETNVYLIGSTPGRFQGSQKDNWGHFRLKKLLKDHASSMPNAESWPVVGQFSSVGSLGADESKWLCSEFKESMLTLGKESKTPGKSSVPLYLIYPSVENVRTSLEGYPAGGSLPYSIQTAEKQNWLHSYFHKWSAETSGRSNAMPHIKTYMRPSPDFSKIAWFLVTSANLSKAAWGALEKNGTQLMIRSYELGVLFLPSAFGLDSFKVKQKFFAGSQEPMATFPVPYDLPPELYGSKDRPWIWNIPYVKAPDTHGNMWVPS
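E. coli-derived human Tdp1, 1 nM final. Cpd preinc 15 min RT; substrate 15 nM final, 5 min RT; AS bead mix 10 ug/ml final, 10 min RT. Signal loss = tyrosine-FITC cleavage. No-enzyme wells = max signal.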
ELG1 repair inh – ELG1-dependent DNA repair inhibition; HEK293T ELG1-luciferase reporter, luminescence, 16 h; DNA damage induced by 5-fluorouridine; Potency, µM (titrated, usually from 46.1 µM), inactives show at the highest dose activity change, negative = inhibition, actives largely listed as inhibitors; hit rate 2.3% among 330,000; further: potency means the concentration at half of the fitted maximal effect; nearly all actives have a fitted effect of over 55% in size
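In this reporter screen, reduction of luminescence relative to DMSO vehicle indicated activity. Compounds and 5-fluorouridine were added together to 2,000 cells per well, incubated for 16 hr at 37 °C, then developed with ONE-Glo.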
IL-1B inflam inh – inhibitors of inflammasome signaling (IL-1 beta secretion). hit rate 4.7% among 360,000. activity change, % at 57.5 µM. THP-1 LPS/ATP IL-1B secretion, AlphaLISA, 16 h; stronger effect = lower value. AID 743279; in the data active means activity change below about -50%; inconclusive means mostly about -30% to -49%
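THP-1 cells pretreated 1 hr with compounds (up to 57.5 uM final), then stimulated with LPS (250 ng/mL final) plus ATP (1.25 mM final); secreted IL-1B measured by AlphaLISA after 16 hr, decreased signal indicating inhibition.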
TDP1 cell noCPT – qHTS for Inhibitors of human tyrosyl-DNA phosphodiesterase 1 (TDP1): qHTS in cells in absence of CPT | DT40 Tdp1-/- hTDP1 cells, no CPT, ATP luminescence, 48 h | Potency, µM (titrated, usually from 46.2 µM), for the others: at the highest dose activity change, negative = growth inhibition, hits mostly inhibitors | hit rate 15% among 420,000; further: potency means the concentration at half of the fitted maximal effect; nearly all actives have a fitted effect of over 55% in size
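Stably hTDP1-transfected Tdp1-null chicken DT40 cells were treated with library compounds minus camptothecin and grown for at least 48 hr at 37 °C, after which cellular ATP was quantified by luminescence.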
Giardia kill – kills Giardia lamblia; Giardia lamblia trophozoite viability; activity change, % at 7.66 µM, hits read low; hit rate 0.15% among 340,000; in the data active means activity change below about -80%; inconclusive means between about -30% and that limit;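 further: parasites exposed to compound for two days anaerobically before the ATP read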
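Luminescent ATP signal served as the viability read-out, measured 15-30 min after adding ATP detection reagent to trophozoites that had been incubated with compounds for 48 hrs at 37 deg C anaerobically at 100 cells/well.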
TDP1 cell CPT – DT40-hTDP1 cell growth loss with CPT; AID 686979; chicken DT40 Tdp1-/-;hTDP1 cells + 20 nM CPT, ATP luminescence, 48 h; hit rate 12% among 420,000; Potency, µM (highest dose often 46.2 µM), for inactives: at the highest dose activity change, negative = growth inhibition, usual class: inhibitors; further: potency means the concentration at half of the fitted maximal effect; nearly all actives have a fitted effect of over 55% in size
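Chicken DT40 Tdp1-/- cells stably complemented with human TDP1 were seeded at 400 cells/well in medium containing 20 nM camptothecin, exposed to pin-transferred compounds, and grown at 37 °C for at least 48 hr. Viability was read as ATP luminescence.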
* hit, by the source's call; ? = inconclusive; nt = not tested or not shown; [ ] = another dose, or the depositor's remark. Compounds with a hit are over-represented: about 19% of the library has one in this group of screens. Unless noted, the call rests on the fitted dose curve; in most records, active means well fitted curve in the direction sought with a large enough effect; inconclusive means small, poorly fitted or top-dose-only effect, or another doubt; inactive means no such curve, though single readings can be large; an effect the other way counts as inactive or inconclusive. On the % scale 0 is the no-effect control and ±100 the full control effect.

SMILES	TDP1 block	ELG1 repair inh	IL-1B inflam inh	TDP1 cell noCPT	Giardia kill	TDP1 cell CPT
COc1cc(CN2CCCCC2C(=O)Nc2ccc(Oc3ccccc3)nc2)ccc1O (stereo not given)	5.1%	?	13.0	?	8.6	?
CC(C)(C)C1CCc2c(sc(NC(=O)c3ccncc3)c2C(=O)Nc2ccccc2Cl)C1 (stereo not given)	nt	nt	nt	?	nt	-20.9%
Cn1c(N)c(C(=O)COC(=O)COc2cc(Cl)c(Cl)cc2Cl)c(=O)n(C)c1=O	-1.3%	19.5%	10.4	-22.9%	-7.2	-25.6%
CN1OC[C@@H]2CN(C(=S)NCCc3ccccc3)[C@H](c3ccccc3Br)C[C@@H]21	nt	nt	-25.2	16.4µM*	nt	?
CCC[C@@H](CN[C@@H](CNC)C(C)C)NCCCCc1ccccc1	nt	?	-14.6	0.82µM*	-12.7	1.03µM*
CC1CCN(Cc2c(O)ccc3c(=O)c(Oc4ccccc4Cl)c(C(F)(F)F)oc23)CC1	-5.3%	nt	nt	20.6µM*	nt	?
COc1ccc2[nH]c(C(=O)c3ccccc3)cc2c1	8.2%[56.1 µM]	nt	nt	0.15µM*	nt	0.133µM*
COc1ccc(Nc2cc(C)nc(N3CCN(C(=O)c4ccc5c(c4)OCO5)CC3)n2)cc1	0.0%	?	-12.4	?	29.5	-26.7%
Cc1cc(Cl)ccc1NC(=S)NC1CCCC1	nt	1.2%	-8.8	20.6µM*	22.4	?
Cc1ccc(NS(=O)(=O)c2ccc3c(c2)CCC(=O)N3)cc1Cl	-4.4%	nt	nt	nt	nt	nt
CCOC(=O)N1CCN(Cc2nc3cc(NC(=O)CC(C)C)ccc3n2C(C)C)CC1	4.7%	nt	nt	0.731µM*	nt	0.82µM*
Cc1ccc(-c2cc(C(F)(F)F)n3ncc(C(=O)O)c3n2)cc1	0.0%	9.2%	-4.9	?	-15.4	-16.7%
CCOC(=O)N1CCC(N(C(=O)Nc2ccc(Cl)c(Cl)c2)C(C)CC)CC1 (stereo not given)	1.1%	?	-84.8*	10.3µM*	8.9	23.1µM*
CCOc1ccc2oc(C(=O)Nc3ccc4c(c3)OCO4)c(C)c2c1	nt	?	-50.0*	?	7.5	-3.8%
CC1CCCC(NC(=O)COC(=O)CCC(=O)c2ccc(F)cc2)C1C (stereo not given)	-0.4%	?	2.7	-23.8%	0.0	-21.2%
CCc1nnc(NC(=O)C2Cc3ccccc3CN2S(=O)(=O)c2c(C)c(C)cc(C)c2C)s1 (stereo not given)	4.5%	?	19.3	?	2.9	-26.4%
CCOC(=O)CSC1=C(C#N)C(c2ccccc2OCC)C(C(=O)OCC)C(=O)N1 (stereo not given)	0.0%	0.0%	-25.3	-14.7%	17.3	-4.8%
COc1ccc(CNC(=O)C2CCCN(S(=O)(=O)c3cccc4nsnc34)C2)cc1 (stereo not given)	3.1%	-1.9%	-15.7	23.1µM*	-18.1	-11.2%
CCOC(=O)c1cc2cc(OC)ccc2[nH]1	1.9%	?	-3.5	?	-2.8	?
COc1cccc(CNc2nc3cc(C(C)=C(C)C)sc3c(=O)n2C)c1	nt	nt	-5.1	?	nt	18.4µM*
CCOC(=O)C1=C(C)N=c2s/c(=C/c3cccc([N+](=O)[O-])c3O)c(=O)n2C1c1cc(OC)c(OC)c(OC)c1 (stereo not given)	nt	-5.5%	19.4	7.31µM*	?	?
O=C(CCl)Nc1ncc(S(=O)(=O)c2ccc([N+](=O)[O-])cc2)s1	3.7%	9.6%	?	16.4µM*	-14.3	29.1µM*
Cc1oc2ccc(OS(C)(=O)=O)cc2c1C(=O)OC(C)C	1.2%	-2.0%	0.0	?	12.4	?
CCOC(=O)c1c(C)[nH]c(C)c1C(=O)COC(=O)c1ccc(OC)cc1	1.2%	?	-5.9	-15.7%	13.7	-15.2%
CCOc1ccc(CCNC(=O)Cn2ccc3cc(S(=O)(=O)N4CCCCCC4)ccc32)cc1	2.8%	nt	nt	13µM*	nt	20.6µM*
SMILES	TDP1 block	ELG1 repair inh	IL-1B inflam inh	TDP1 cell noCPT	Giardia kill	TDP1 cell CPT
Cc1noc(/C=C/c2ccccc2F)c1S(=O)(=O)N1CCC(C(=O)N2CCOc3ccccc32)CC1	1.8%	nt	nt	?	nt	?
CCOc1cc(NS(=O)(=O)c2ccc(OC)cc2)c(OCC)cc1NC(=O)c1ccco1	-2.6%	?	-8.2	23.1µM*	6.5	20.6µM*
COc1ccc(-n2nnnc2C(c2ccnc3ccccc23)N2CCN(C/C=C/c3ccccc3)CC2)cc1 (stereo not given)	nt	nt	?	4.61µM*	nt	7.31µM*
O=C(N/N=C/c1cc([N+](=O)[O-])ccc1O)c1cccc(NC(=O)c2cccc(Cl)c2)c1	56.2µM*	?	92.3	3.26µM*	?	5.17µM*
COc1ccc(Cc2nc3ccc(C(=O)NCc4cccc(C)n4)cc3o2)cc1OC	nt	nt	?	?	nt	18.4µM*
CC(=O)Nc1ccc(OCCCNC(=O)c2c(-c3ccccc3)noc2C)cc1	2.7%	?	13.3	14.6µM*	0.1	?
O=C([C@@H]1CC=C[C@@H]2CCN(C3CC3)C(=O)[C@@H]21)N1CCOCC1	nt	nt	nt	-17.1%	nt	?
COc1ccc(C)cc1NS(=O)(=O)c1ccc(NC(=O)CN(c2cc([N+](=O)[O-])ccc2C)S(C)(=O)=O)cc1	0.0%	0.2%	-22.9	14.6µM*	11.2	9.2µM*
COc1ccc(Cc2nc3ccc(C(=O)NCc4cc(C)no4)cc3o2)cc1OC	2.0%	19.5%	24.7	?	-5.1	?
C[C@@H]1CC[C@H]2C(=O)NC[C@@H](O)CN2[C@@H]1c1ccc(Br)cc1	1.6%[21 µM]	nt	nt	nt	nt	nt
CC(=O)C(C(C)=O)c1c(Cl)c(O)c(O)c2c(C(=O)c3ccccc3)coc12	5.1%	?	-16.4	3.66µM*	-5.7	4.61µM*
CCCCNC(=O)c1nc(C2CCN(S(=O)(=O)c3ccc(F)c(F)c3)CC2)oc1-c1ccccc1	nt	nt	6.1	6.51µM*	nt	10.3µM*
Cc1nn(-c2ccccc2)c(C)c1C(=O)OCC(=O)NC12CC3CC(CC(C3)C1)C2	2.1%	20.6µM*	-29.6	23.1µM*	-17.4	?
CCCOc1ccc(C(=O)C(CN2CCCC2)c2ccccc2)cc1 (stereo not given)	-2.6%	18.4µM*	-102.6*	5.17µM*	-11.5	3.66µM*
O=C(NC1CCCC1)C(c1ccco1)N(C(=O)c1ccco1)c1ccccc1 (stereo not given)	nt	-0.3%	-6.2	14.6µM*	14.7	1.9%
Cn1c(CCNC(=O)C2CC23CCN(C(=O)C2=CCCC2)CC3)nc2ccccc21 (stereo not given)	nt	nt	nt	-22.2%	nt	9.1%[9.04 µM]
CCc1ccccc1N(C)C(=O)c1cc2c(s1)-c1c(C)cccc1OC2	nt	nt	nt	23.1µM*	nt	23.1µM*
COc1ccc(NC(=O)CSc2nc3nc(-c4cccs4)cc(C(F)(F)F)c3c(=O)[nH]2)c(OC)c1	7.7%	0.9%	18.2	?	-4.1	-24.2%
